Measured values: PubChem BioAssay AID1259336 (Sattelle Laboratory, UCL Respiratory, Division of Medicine, …, 2017)
Active and inactive are the calls of the source. Rule as the data show it: active = log2 fold change growth below about -1.8; inactive = the rest.

Test: C. elegans growth inhibition, whole organism, log2 fold change (AID 1259336);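 also: growth scored by imaging after five days at 20 °C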
Settings: anthelmintic screen, active compounds read low
In the case of `O=C(Nc1ccc2c(c1)B(O)OC2)c1ccccc1C(F)(F)F`, the log2 fold change growth is reported as -8.94 (active). In the case of `CC(=O)Nc1ccc(NC(=O)c2cc(-c3cc(Cl)ccc3O)n[nH]2)cc1`, the log2 fold change growth is reported as 0.254 (inactive). With `Nc1ncnc2c1ncn2[C@@H]1O[C@H](COS(=O)(=O)NC(=O)c2ccccc2O)[C@@H](O)[C@H]1O` the log2 fold change growth was 0.353 (inactive). For `c1ccc(-c2nc(NC3CCCCC3)cc(C3CC3)n2)nc1`, the log2 fold change growth was -0.0356 (inactive). For `CCOc1ccc2cc(-c3nn(C(C)(C)C)c(N)c3C(N)=O)cnc2c1`, the log2 fold change growth was -0.647 (inactive). For `COc1cc(C2=NCCN2)cc2cc(-c3ccc(C4=NCCN4)cc3)oc12`, the log2 fold change growth was 0.303 (inactive). In the case of `NCC(=O)N1CCn2c(nc(-c3ccccc3)c2Nc2ccc3c(c2)OCO3)C1`, the log2 fold change growth is reported as 0.0553 (inactive). With `O=C(Nc1nnc(-c2ccc(Cl)cc2)o1)c1cccc(C(F)(F)F)c1` the log2 fold change growth was -1.36 (inactive). For `O=C(NC1CC1)c1ccc(N2CCOc3ccc(Cl)cc32)s1`, the log2 fold change growth was -0.614 (inactive). With `NCCC(O)C(=O)N[C@@H]1C[C@H](N)[C@@H](OC2O[C@H](CN)[C@@H](O)[C@H](O)[C@H]2O)[C@H](O)C1OC1O[C@H](CO)[C@@H](O)[C@H](N)[C@H]1O` (some centres undefined) the log2 fold change growth was 0.334 (inactive). For `Cc1[nH]n2c(=O)c3c(nc2c1-c1ccc(F)cc1)CCCC3`, the log2 fold change growth was -0.19 (inactive). In the case of `FC(F)(F)c1ccc(N(c2cccnc2)C2CCN(c3ccc(C(F)(F)F)cn3)CC2)cc1`, the log2 fold change growth is reported as -0.44 (inactive). For `O=C1N(Cc2cc3ccccc3s2)C[C@H]2CN(Cc3ccccc3)CCN12`, the log2 fold change growth was -0.864 (inactive). With `Cc1ccc(-c2nc(CN(Cc3ccccn3)C(C)C)cs2)o1` the log2 fold change growth was 0.617 (inactive). For `CCCCc1ccc(NC(=O)Nc2ccc(O[C@H]3CCCC[C@@H]3N(C)c3ccccc3)c(F)c2)cc1`, the log2 fold change growth was -0.0752 (inactive). In the case of `COc1cccn2c(C(=O)N3CCCCC3)c(C(F)(F)F)nc12`, the log2 fold change growth is reported as 0.258 (inactive). For `Nc1ncc(-c2ccc(C(F)(F)F)nc2)cc1-c1ccc(C(F)(F)F)nc1`, the log2 fold change growth was 0.0312 (inactive). For `COc1ccc([C@@H]2CC(c3cccs3)=NN2C(=O)c2ccco2)cc1OC`, the log2 fold change growth was -0.296 (inactive). With `COc1ccc(-c2onc(C(F)(F)F)c2-c2ccc(Cl)cc2)c(O)c1` the log2 fold change growth was 0.102 (inactive). For `CS(=O)(=O)c1ccc(C(=O)N(C[C@H]2CCCO2)c2nc3ccccc3s2)cc1[N+](=O)[O-]`, the log2 fold change growth was 0.211 (inactive). In the case of `CCCS(=O)(=O)N1CCC(CO)(Cc2ccccc2C(F)(F)F)CC1`, the log2 fold change growth is reported as 0.357 (inactive). For `COc1ccc(-c2nc(-c3cccc(NC(=O)Cc4ccc(F)cc4)c3)no2)cc1OC`, the log2 fold change growth was -0.107 (inactive). In the case of `COc1cc(C2=NCCN2)ccc1-c1cn(-c2cccc(C3=NCCN3)c2)nn1`, the log2 fold change growth is reported as -0.121 (inactive). In the case of `NC(N)=Nc1ccc(-c2ccc(-c3ccc(N=C(N)N)cc3Cl)o2)c(Cl)c1`, the log2 fold change growth is reported as 0.171 (inactive). In the case of `Brc1c(-c2ccc3c(c2)OCO3)nc2ncccn12`, the log2 fold change growth is reported as 0.0304 (inactive). In the case of `FC(F)(F)c1cc(NCCc2ccccc2)nc(-c2ccccn2)n1`, the log2 fold change growth is reported as -0.968 (inactive). In the case of `COc1ccc(-c2cncc3ccc(C(=O)NCCCn4ccnc4)nc23)cc1`, the log2 fold change growth is reported as 0.283 (inactive). With `CN(C)CCNC(=O)N1CCCN(c2ncnc3cc(-c4ccccc4)sc23)CC1` the log2 fold change growth was -0.255 (inactive). With `O=C(Nc1ccccc1-c1nc2c(C(=O)O)cccc2o1)c1ccccc1` the log2 fold change growth was -0.0236 (inactive). For `CCN(CC)S(=O)(=O)c1ccc(C(=O)Nc2cc(C)nn2-c2nc(C)c(C)c(=O)[nH]2)cc1`, the log2 fold change growth was 0.269 (inactive). In the case of `O=C(Nc1cccc(Cl)c1)c1cnc(N2CCN(c3ccncc3)CC2)c(Cl)c1`, the log2 fold change growth is reported as -0.57 (inactive). With `O=C(NCCc1ccccc1)c1cc(-c2cccnc2)cnc1NCC1CC1` the log2 fold change growth was -0.19 (inactive). With `CCOC(=O)c1noc(N)c1-c1ccccc1` the log2 fold change growth was 0.292 (inactive). In the case of `NC(=O)c1cc(Br)ccc1OCCOc1ccccc1`, the log2 fold change growth is reported as 0.186 (inactive). With `O=C(OCc1ccccc1)N1CCC(c2cc(-c3ccncc3)c(-c3ccc(F)cc3)[nH]2)CC1` the log2 fold change growth was -0.374 (inactive). With `Cc1nc(-c2ccccn2)nc(NCCc2ccc(S(C)(=O)=O)cc2)c1Cl` the log2 fold change growth was -0.702 (inactive). In the case of `CCOC(=O)c1c(NC(=O)c2c(F)c(F)c(F)c(F)c2F)sc(C(N)=O)c1C`, the log2 fold change growth is reported as 0.119 (inactive). With `COc1ccc(Cn2cnc3c(-c4ccco4)nc(Cl)nc32)cc1` the log2 fold change growth was -0.325 (inactive). With `COC(=O)Nc1nc2ccc(C(=O)c3ccccc3)cc2[nH]1` the log2 fold change growth was -6.04 (active).
